# Compound activity as filed in PubChem BioAssay.
# Shown are actives, neighbours in structure and some others; about 12% of the full set was active somewhere.
# JMJD2A Tudor inh: qHTS Assay for Inhibitors of JMJD2A-Tudor Domain | Lysine-specific demethylase 4A (Homo sapiens), O75164 | AlphaScreen JMJD2A-Tudor / H3K4me3 peptide binding | Potency, µM (doses to about 114 µM), without a hit: top-dose activity change, negative = inhibition, most hits filed as inhibitors | 4.4% of 390,000 active; note: % is set by controls: 0 for no effect and ±100 for the full control effect; nearly all actives have a fitted effect of over 50% in size
# BAZ2B block: qHTS Assay for Inhibitors of BAZ2B; Bromodomain adjacent to zinc finger domain protein 2B (Homo sapiens), Q9UIF8; AlphaScreen BAZ2B-H3K14Ac peptide displacement; Potency, µM (titrated, usually from 114 µM), without a hit: at the highest dose activity change, negative = inhibition, most hits filed as inhibitors; 4.4% of 360,000 active; AID 504333, 2011; note: % is set by controls: 0 for no effect and ±100 for the full control effect; nearly all actives have a fitted effect of over 60% in size
#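 AlphaScreen luminescence quantifies BAZ2B engagement of H3K14Ac peptide; the protein and biotinylated peptide are both at 50 nM final, buffer PBS pH 7.4 with 0.01% Tween-20, all steps at room temperature.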
# Sfp inh: qHTS Assay for Inhibitors of Bacillus subtilis Sfp phosphopantetheinyl transferase (PPTase). 4'-phosphopantetheinyl transferase ffp (Bacillus subtilis), Q9F4F7. Biochemical Sfp PPTase activity, qHTS. Potency, µM, without a hit: largest response in the series, negative = inhibition, usual class: inhibitors. 3.5% of 310,000 active;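 note: the enzyme is Sfp with the accession as filed and its product quenches rhodamine fluorescence; 0% = enzyme reaction without inhibitor and -100% = no enzyme wells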
#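 Reaction rates are the 30-min fluorescence difference (ex 525, em 598 nm) in wells containing 15 nM Sfp, 5 uM rhodamine-CoA and 12.5 uM BHQ-2-YbbR at pH 7.6 with 10 mM MgCl2.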
# HP1b chromo inh: HTS for Inhibitors of HP1-beta Chromodomain Interactions with Methylated Histone Tails | Chromobox protein homolog 1 (Homo sapiens), P83916 | AlphaScreen HP1-beta / biotin-H3K9me3 peptide binding | Potency, µM (series often up to 114 µM), for inactives: at the top dose activity change, negative = inhibition, actives largely listed as inhibitors | 0.56% of 390,000 active | AID 540317, 2011; note: nearly all actives have a fitted effect of over 70% in size
# Target sequence (P83916 whole entry, looked up): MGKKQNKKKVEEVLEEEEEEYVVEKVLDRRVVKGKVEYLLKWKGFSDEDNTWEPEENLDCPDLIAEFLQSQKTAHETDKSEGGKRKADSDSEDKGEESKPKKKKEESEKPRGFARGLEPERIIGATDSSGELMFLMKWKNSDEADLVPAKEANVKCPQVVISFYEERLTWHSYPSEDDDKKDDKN
#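 AlphaScreen: HP1-beta (50 nM) preformed 30 min with biotin-H3(1-18)K9me3 peptide (50 nM) in PBS pH 7.4, 0.01% Tween-20. Compound added for 30 min at RT, then streptavidin donor/nickel chelate acceptor beads (10 ug/mL) for 30 min.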
# G9a block: qHTS Assay for Inhibitors of Histone Lysine Methyltransferase G9a. Histone-lysine N-methyltransferase EHMT2 (Homo sapiens), Q96KQ7. G9a H3K9 monomethylation, AlphaScreen, 2 h. Potency, µM (doses to about 102 µM), for the others: top-dose activity, negative = inhibition, most hits filed as inhibitors. 8.8% of 350,000 active; note: % is set by controls: 0 for no effect and ±100 for the full control effect; nearly all actives have a fitted effect of over 75% in size
# Target sequence (Q96KQ7 913-1193 limits assumed): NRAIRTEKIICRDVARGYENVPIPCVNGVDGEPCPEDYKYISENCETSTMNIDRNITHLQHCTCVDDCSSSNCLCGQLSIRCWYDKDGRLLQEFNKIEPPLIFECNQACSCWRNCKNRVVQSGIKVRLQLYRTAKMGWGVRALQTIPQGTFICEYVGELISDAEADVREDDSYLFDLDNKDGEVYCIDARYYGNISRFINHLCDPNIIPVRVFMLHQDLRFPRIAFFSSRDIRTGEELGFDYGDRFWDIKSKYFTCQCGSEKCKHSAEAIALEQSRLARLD
#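 AlphaScreen detection with an anti-monomethyl H3K9 antibody quantified product after a 2 h room-temperature reaction containing 500 nM biotinylated H3K9 peptide, 20 µM SAM and 20 nM enzyme, which had been preincubated 15 min with compound.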
# Active calls of the source: *; u = inconclusive; x = no result shown; [ ] = dose if it differs, or a comment. Calls come from the whole dose curve; as a rule, active = well fitted curve in the direction sought with a large enough effect; inconclusive = small, poorly fitted or top-dose-only effect, or another doubt; inactive = no such curve, though single readings can be large; an effect the other way counts as inactive or inconclusive. Potency is the fitted concentration of half-maximal effect.
SMILES,JMJD2A Tudor inh,BAZ2B block,Sfp inh,HP1b chromo inh,G9a block
COc1ccc(-c2n(CC(=O)OC3CC(C)CCC3C(C)C)c3ccccc3[n+]2C)cc1 (stereo not given),-11%,u,6%,24%,1.1µM*
O=C(CN1CCN(Cc2ccc(F)cc2)C1=O)NCc1ccc(F)cc1,-14%,6%,x,25%,-28%[59 µM]
COc1ccccc1N(CC(=O)NCc1ccco1)S(=O)(=O)c1ccc(C)cc1,35µM*,45µM*,56µM*,45µM*,32µM*
O=[N+]([O-])c1cc(Cl)c2cccnc2c1O,20µM*,18µM*,5%,u,35µM*
CC1CCCCN1C(=O)CSc1nc(C2CC2)nc2c1cnn2-c1ccccc1 (stereo not given),-15%,7%,20µM*,-15%,u
CCC(CC)C(=O)Nc1nnc2n1CCS2,-10%,-30%,x,14%[57 µM],u
CSCCC(NC(=O)c1ccccc1)C(=O)Nc1ccc(C)cc1 (stereo not given),-20%,-14%,0%,27%,-1%[59 µM]
CC(=O)NS(=O)(=O)c1ccc(NC(=O)CSc2ccc(C)cc2)cc1,-9%,-18%,79µM*,46%,u
NS(=O)(=O)c1ccc(NC(=S)N2CCC(O)CC2)cc1,7%,2%,45µM*,12%,40µM*
COc1ccc([C@H]2[C@H](C(=O)C(C)(C)C)N3N=Cc4ccccc4C3[C@]23N=C(c2ccccc2)OC3=O)cc1 (stereo not given in full),-31%,u,-1%,7%,x
CCC1CCC2(C1)N=C(Nc1nc3ccccc3o1)NC1=C2C(=O)CCC1 (stereo not given),-35%,x,x,x,x
COc1ccc2ccccc2c1CN1CCN(Cc2ccccc2)CC1,-33%,u,13%,-4%,u
COC(=O)[C@H](C)NC(=O)NCCC1=CCCCC1,71µM*,-12%,12%,7%,8%
CSc1nc2ccc3nc(NC(=O)c4ccc(C)cc4)sc3c2s1,-20%,4%,3%,51%,-11%[59 µM]
COc1cc2ccc(=O)oc2c(O)c1OCC=C(C)C,u,-33%,-2%,-11%,11µM*
Cc1ccc2nc3c(cc(C(N)=S)c(=N)n3CCCOC(C)C)c(=O)n2c1,u,-7%,45µM*,u,22µM*
COc1ccccc1NC(=O)N(Cc1ccco1)Cc1cc2cc(C)cc(C)c2[nH]c1=O,u,u,-21%,-2%,45µM*
COCCNC(=S)NCCCNc1nc2cc3c(cc2cc1C#N)OCO3,15%,6%,14µM*,12%,-37%[59 µM]
CC(=O)c1csc(-c2cccc(-c3nc4ccc(Cl)cn4c3NC3CCCCC3)c2)c1,u,56µM*,x,-7%,2%[2.33 µM]
COc1ccc(Nc2ncnc3sccc23)c(OC)c1,-15%,-20%,4%,18%,u
Cc1ccc(Sc2c(C)nn(C(C)(C)C)c2OC(=O)CC(C)C)cc1,70%,84%,x,93%,82%[59 µM]
COc1ccc(C(=O)Nc2ccc3c(c2)C(=O)c2ccccc2C3=O)cc1OC,-21%,-12%,-6%,11%,-3%[59 µM]
NC(=S)Cc1nc2n(n1)Cc1ccccc1-2,25µM*,-23%,56µM*,-14%,4µM*
CCN(CC)S(=O)(=O)c1ccc(NCC2COc3ccccc3O2)c([N+](=O)[O-])c1 (stereo not given),u,u,4%,u,u
Cn1nnnc1SCc1nnc(-c2ccc(Cl)cc2)o1,3%,-15%,13%,56%,6%[59 µM]
SMILES,JMJD2A Tudor inh,BAZ2B block,Sfp inh,HP1b chromo inh,G9a block
Clc1cc(Cl)cc(C2=N[C@@H](Cc3ccccc3)CO2)c1,x,x,6%,x,87%
CSc1ccc(CNC(=O)C2CCCN(S(=O)(=O)N(C)c3ccc(F)cc3)C2)cc1 (stereo not given),-3%,-3%,x,34%,2%[59 µM]
CNC(=S)Nc1ccc(C)c(NC(=S)NC)c1,-15%,-26%,-25%,u,28µM*
COc1ccc(N2CC(NC(=O)COc3ccc(F)cc3)CC2=O)cc1OC (stereo not given),-12%,-16%,x,10%,2%[59 µM]
CC(C)OC(=O)c1c(NC(=O)C2c3ccccc3Oc3ccccc32)sc2c1CCCC2,-6%,-1%,x,25%,2%[59 µM]
Cc1ccc(NC(=O)c2cc(-c3ccco3)on2)cc1C,-12%,u,u,11%,50µM*
O=[N+]([O-])c1cc2c(c(CSc3nnc(Nc4ccccc4)s3)c1)OCOC2,17%,-4%,-10%,25%,3.5µM*
COc1ccc(N=Nc2c(C)[nH]c3ccccc23)cc1,50µM*,x,x,u,x
Cc1ccccc1-n1nc2c(c1NC(=O)CCCl)CSC2,-6%,6%,9%,22%,6%[2.33 µM]
Nc1ccc2nn(-c3ccccc3)nc2c1,-21%,-16%,-17%,-25%,x
CC(=O)c1ccc(NC(=O)C2CCN(c3nnc(C)c4c(C)n(-c5ccccc5)nc34)CC2)cc1,u,u,x,24%,-48%[59 µM]
COc1ccc(NC(=S)Nc2ccccc2)cn1,15%,5%,-8%,11%,23%[59 µM]
COc1ccc(/C=C/c2nc(S(=O)(=O)c3ccccc3)c(N(C)C)o2)cc1,28%,1%,7%,53%,9%[0.0925 µM]
Cc1cccc(-n2nc3c(c2NC(=O)c2ccco2)CS(=O)C3)c1C (stereo not given),4%,-30%,16%,37%,u
O/N=C1/CCCCC1c1ccccn1 (stereo not given),32µM*,50µM*,-24%,23%,u
N#Cc1c(N)nc2c(c1-c1cccs1)CCCC2,-11%,-3%,4%,29%,34%[59 µM]
O=S(=O)(c1ccccc1)c1nc(-c2ccc(Cl)cc2)oc1NCCCN1CCOCC1,u,-7%,x,-21%,45µM*
COC(=O)c1scc(S(=O)(=O)C(C)C)c1N/N=C(\C#N)C(=O)c1ccc(Cl)cc1,u,-33%,-8%,-6%,50µM*
O=C(NCCc1nc2ccccc2n1CCCOc1ccc2ccccc2c1)C1CCCCC1,-4%[57.1 µM],x,x,7%[57 µM],x
Clc1cccc(CN2CCSCC2)c1Cl,3.5µM*,u,-32%,u,3.5µM*
COc1cc2ncnc(N(C)Cc3csc(C)n3)c2cc1-c1ccc2c(c1)OCO2,8.9µM*,x,x,x,x
